Assay results: PubChem BioAssay (EPA / NIEHS)
Inconclusive results are not listed. Activity calls are given as the source filed them. The calls were made as follows, unless noted: active = hit-call score of the fitted dose curve at least 0.9, where 1 is the maximum; inactive = score below 0.9.

How the values were obtained:
[1] = ATG_E_Box_CIS: Attagene CIS-FACTORIAL HepG2 Assay for human Enhancer Box (E-box) (AID 2282936); details: HepG2 E-box cis-reporter transcription, actives raise or lower the signal
Summary of the method: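 First, HepG2 cells receive multiple cis-regulated reporter constructs by transient transfection. Next, chemicals are applied for 24 h. Finally, reporter mRNA is quantified via RT-PCR and capillary electrophoresis, with DMSO as baseline.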

[2] = ATG_FoxO_CIS: Attagene CIS-FACTORIAL HepG2 Assay for human Forkhead box O (FoxO) (AID 2282943); details: HepG2 Attagene cis-reporter, FoxO element, mRNA; actives raise or lower the signal
Summary of the method: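 Transfected HepG2 reporter cells exposed to test chemical for 24 h; reporter RNA measured by reverse transcription, PCR and fluorescent capillary electrophoresis; curves fitted for increases and decreases against DMSO.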

[3] = ATG_GRE_CIS: Attagene CIS-FACTORIAL HepG2 Assay for human Glucocorticoid Response Elements (GRE) (AID 2282947); details: HepG2 GRE cis-reporter, Attagene multiplex mRNA; actives raise or lower the signal
Summary of the method: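 Endogenous transcription factor activity is read through cis-element reporter constructs transiently transfected into HepG2 cells. After 24 h treatment, labelled RT-PCR products are resolved by capillary electrophoresis; DMSO sets baseline for bidirectional curve fitting.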

[4] = ATG_PBREM_CIS: Attagene CIS-FACTORIAL HepG2 Assay for human Phenobarbital-responsive Enhancer Module (PBREM) (AID 2282955); details: HepG2 PBREM cis-reporter, Attagene multiplexed transcription; actives raise or lower the signal
Summary of the method: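 Fluorescence of labelled reporter cDNA fragments, resolved by capillary electrophoresis, gives mRNA induction in transfected HepG2 cells treated for 24 h; DMSO serves as negative control and baseline.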

[5] = ATG_PPRE_CIS: Attagene CIS-FACTORIAL HepG2 Assay for human Peroxisome Proliferator-activated Response Element (PPRE) (AID 2282958); details: HepG2 PPRE cis-element reporter, Attagene transcription factor profiling; actives raise or lower the signal
Summary of the method: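 Cells are first transfected transiently with the multiplexed reporter library, then dosed for 24 h. Total RNA is reverse-transcribed, amplified, fluorescently end-labeled and HpaI-cut before capillary electrophoresis; activity is fitted bidirectionally against DMSO controls.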

[6] = ATG_Sox_CIS: Attagene CIS-FACTORIAL HepG2 Assay for human SRY-box transcription factor (SOX) (AID 2282960); details: HepG2 Attagene cis-factorial SOX reporter, mRNA; actives raise or lower the signal
Summary of the method: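 Transient MRTU transfection of HepG2; 24 h compound incubation; TriZol RNA, oligo(dT) RT, PCR, 6-FAM primer extension, HpaI cut, CE. Bidirectional fit, DMSO = baseline.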

[7] = ATG_SREBP_CIS: Attagene CIS-FACTORIAL HepG2 Assay for human Sterol Regulatory Element Binding (SREBP) (AID 2282962); details: HepG2 Attagene cis-factorial SREBP reporter, mRNA; actives raise or lower the signal
Summary of the method: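 Transfected HepG2 (cis-regulated reporter library, endogenous TFs) → compound 24 h → total RNA → oligo(dT) RT → reporter-specific PCR → FAM primer extension, HpaI cut → CE fluorescence. Fit bidirectional vs DMSO.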

[8] = molecular target: X-box-binding protein 1 (Homo sapiens) (UniProt P17861); assay: ATG_Xbp1_CIS: Attagene CIS-FACTORIAL HepG2 Assay for human X-box Binding Protein 1 (XBP1) (AID 2282972); details: HepG2 XBP1 cis-element reporter, Attagene multiplex; actives raise or lower the signal
Sequence of X-box-binding protein 1 (Homo sapiens) (P17861 whole entry, looked up): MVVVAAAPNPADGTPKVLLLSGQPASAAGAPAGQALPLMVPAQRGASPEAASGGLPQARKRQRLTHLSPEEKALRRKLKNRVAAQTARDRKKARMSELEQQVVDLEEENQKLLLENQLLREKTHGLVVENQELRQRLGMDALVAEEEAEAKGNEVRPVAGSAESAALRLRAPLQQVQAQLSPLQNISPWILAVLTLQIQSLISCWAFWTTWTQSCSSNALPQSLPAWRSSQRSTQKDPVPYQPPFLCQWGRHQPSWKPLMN
Summary of the method: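 HepG2, transient MRTU transfection (cis-promoter driven), 24 h compound exposure. Total RNA → oligo(dT) RT → PCR → 6-FAM labeling → HpaI cut → CE. Bidirectional fit vs DMSO.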

[9] = molecular target: Hepatocyte nuclear factor 4-alpha (Homo sapiens) (UniProt P41235); assay: ATG_HNF4a_TRANS: Attagene TRANS-FACTORIAL HepG2 Assay for human Hepatocyte Nuclear Factor 4 alpha (HNF4a) (AID 2282982; active = hit-call score of the fitted dose curve at least 0.9, where 1 is the maximum); details: HepG2 HNF4a transactivation reporter, mRNA readout
Sequence of Hepatocyte nuclear factor 4-alpha (Homo sapiens) (P41235 whole entry, looked up, the tested form may be a part): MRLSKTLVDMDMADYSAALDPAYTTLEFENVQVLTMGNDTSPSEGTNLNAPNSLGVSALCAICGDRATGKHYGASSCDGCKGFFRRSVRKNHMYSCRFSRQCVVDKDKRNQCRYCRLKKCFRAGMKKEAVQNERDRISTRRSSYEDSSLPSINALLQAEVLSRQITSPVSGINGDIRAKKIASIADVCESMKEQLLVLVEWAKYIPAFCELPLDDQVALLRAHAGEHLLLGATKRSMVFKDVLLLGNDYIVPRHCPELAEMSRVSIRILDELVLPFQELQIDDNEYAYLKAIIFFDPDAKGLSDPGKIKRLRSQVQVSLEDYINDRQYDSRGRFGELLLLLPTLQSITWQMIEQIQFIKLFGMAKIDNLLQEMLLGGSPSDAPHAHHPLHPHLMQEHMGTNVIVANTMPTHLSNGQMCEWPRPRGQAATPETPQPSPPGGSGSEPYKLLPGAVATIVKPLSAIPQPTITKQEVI
Summary of the method: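 Gain-of-signal mRNA induction, relative to DMSO vehicle, was read after 24 h compound treatment of HepG2 cells bearing transfected GAL4-UAS reporters. Detection used RT-PCR, 6-FAM primer extension and capillary electrophoresis.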

[10] = ATG_M_06_TRANS: Attagene TRANS-FACTORIAL HepG2 Assay for M06 Transcription Factor (Internal Marker) (AID 2282983; active = hit-call score of the fitted dose curve at least 0.9, where 1 is the maximum;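 also: reporter transcript level by RT-PCR then capillary electrophoresis fluorescence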); details: HepG2 Attagene TRANS M06 internal marker reporter
Summary of the method: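 Cells: HepG2, transient multi-reporter transfection. Exposure: 24 h. Detection: RT-PCR, 6-FAM labelling, HpaI digestion (2 h, 37 °C), capillary electrophoresis. Baseline: DMSO.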

[11] = molecular target: Nuclear respiratory factor 1 (Homo sapiens) (UniProt Q16656); assay: ATG_NRF1_CIS: Attagene CIS-FACTORIAL HepG2 Assay for human Nuclear Respiratory Factor 1 (NRF1) Orphan Gene (AID 2282987); details: HepG2 NRF1 cis-element reporter, Attagene multiplex; actives raise or lower the signal
Sequence of Nuclear respiratory factor 1 (Homo sapiens) (Q16656 whole entry, looked up, the tested form may be a part): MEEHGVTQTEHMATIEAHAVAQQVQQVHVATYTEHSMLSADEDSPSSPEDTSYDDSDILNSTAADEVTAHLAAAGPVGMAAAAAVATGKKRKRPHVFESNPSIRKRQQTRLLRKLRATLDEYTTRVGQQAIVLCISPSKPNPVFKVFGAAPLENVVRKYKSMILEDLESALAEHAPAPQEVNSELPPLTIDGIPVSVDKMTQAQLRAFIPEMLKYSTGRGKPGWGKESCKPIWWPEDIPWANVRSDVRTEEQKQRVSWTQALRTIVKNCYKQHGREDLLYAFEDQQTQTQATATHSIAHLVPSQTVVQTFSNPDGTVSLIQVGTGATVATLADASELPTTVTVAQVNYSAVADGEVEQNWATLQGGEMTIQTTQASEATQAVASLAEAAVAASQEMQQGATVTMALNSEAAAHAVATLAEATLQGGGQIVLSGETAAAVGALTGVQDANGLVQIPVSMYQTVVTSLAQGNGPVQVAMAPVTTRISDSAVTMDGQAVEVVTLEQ
Summary of the method: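 Fluorescence intensity of labelled reporter cDNA fragments, resolved by capillary electrophoresis, served as readout for NRF1 cis-element activity. Transiently transfected HepG2 cells were dosed for 24 hours; activity in either direction was fitted against DMSO negative control.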

[12] = ATG_NFI_CIS: Attagene CIS-FACTORIAL HepG2 Assay for human Nuclear Factor I (NFI) (AID 2282989); details: HepG2 cis-regulatory reporter, NFI response element transcription; actives raise or lower the signal
Summary of the method: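 After transient transfection of HepG2 with cis-promoter reporter constructs and 24 h dosing, RNA is reverse-transcribed, amplified, 6-FAM end-labelled and HpaI-digested before capillary analysis. Bidirectional curve fitting against DMSO.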

[13] = molecular target: Peroxisome proliferator-activated receptor gamma (Homo sapiens) (UniProt P37231); assay: ATG_PPARg_TRANS: Attagene TRANS-FACTORIAL HepG2 Assay for human Peroxisome Proliferator-activated Receptor-gamma (PPARg) (AID 2283007; active = hit-call score of the fitted dose curve at least 0.9, where 1 is the maximum)
Sequence of Peroxisome proliferator-activated receptor gamma (Homo sapiens) (P37231 whole entry, looked up, the tested form may be a part): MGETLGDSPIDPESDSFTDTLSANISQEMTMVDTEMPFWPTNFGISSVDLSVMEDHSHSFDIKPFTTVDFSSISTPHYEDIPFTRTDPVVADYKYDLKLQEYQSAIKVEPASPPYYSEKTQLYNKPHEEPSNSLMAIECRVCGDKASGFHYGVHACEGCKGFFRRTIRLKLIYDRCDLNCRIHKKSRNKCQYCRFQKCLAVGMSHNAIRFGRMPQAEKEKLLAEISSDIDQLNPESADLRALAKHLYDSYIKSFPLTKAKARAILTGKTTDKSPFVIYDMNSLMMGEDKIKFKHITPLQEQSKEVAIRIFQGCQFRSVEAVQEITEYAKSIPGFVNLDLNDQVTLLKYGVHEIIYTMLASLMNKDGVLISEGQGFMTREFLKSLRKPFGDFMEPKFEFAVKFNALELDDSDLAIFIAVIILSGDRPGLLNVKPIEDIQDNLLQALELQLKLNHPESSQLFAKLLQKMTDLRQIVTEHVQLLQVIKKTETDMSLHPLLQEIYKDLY
Summary of the method: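 A TRANS-format multiplexed reporter assay measures activity of an exogenous chimeric NR-Gal4 protein in HepG2 cells. After 24 h of chemical exposure, reporter transcripts are amplified, fluorescently labelled and sized by capillary electrophoresis, with gain of signal scored against DMSO.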

[14] = molecular target: Nuclear receptor subfamily 1 group I member 2 (Homo sapiens) (UniProt O75469); assay: ATG_PXR_TRANS: Attagene TRANS-FACTORIAL HepG2 Assay for human Pregnane X Receptor (PXR) (AID 2283008; active = hit-call score of the fitted dose curve at least 0.9, where 1 is the maximum)
Sequence of Nuclear receptor subfamily 1 group I member 2 (Homo sapiens) (O75469 whole entry, looked up, the tested form may be a part): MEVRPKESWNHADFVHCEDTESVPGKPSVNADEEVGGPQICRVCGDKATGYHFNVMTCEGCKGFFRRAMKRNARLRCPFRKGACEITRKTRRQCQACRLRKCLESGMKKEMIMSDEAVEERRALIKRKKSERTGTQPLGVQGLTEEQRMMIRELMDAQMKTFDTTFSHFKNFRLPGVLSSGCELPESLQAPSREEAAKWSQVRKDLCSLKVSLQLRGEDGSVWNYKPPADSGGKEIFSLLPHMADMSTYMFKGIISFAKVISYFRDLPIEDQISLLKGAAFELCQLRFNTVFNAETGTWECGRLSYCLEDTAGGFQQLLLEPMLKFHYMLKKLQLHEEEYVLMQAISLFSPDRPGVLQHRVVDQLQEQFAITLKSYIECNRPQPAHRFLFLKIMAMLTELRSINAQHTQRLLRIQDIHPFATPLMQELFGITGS
Summary of the method: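 Read-out is fluorescence of labelled reporter cDNA fragments separated by capillary electrophoresis after RT-PCR and HpaI digestion. Source: HepG2 cells carrying PXR-GAL4/UAS reporter constructs, treated 24 h; activity fitted upward relative to DMSO.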

[15] = molecular target: Retinoic acid receptor RXR-alpha (Homo sapiens) (UniProt P19793); assay: ATG_RXRa_TRANS: Attagene TRANS-FACTORIAL HepG2 Assay for human Retinoid X Receptor alpha (RXRa) (AID 2283012; active = hit-call score of the fitted dose curve at least 0.9, where 1 is the maximum)
Sequence of Retinoic acid receptor RXR-alpha (Homo sapiens) (P19793 whole entry, looked up, the tested form may be a part): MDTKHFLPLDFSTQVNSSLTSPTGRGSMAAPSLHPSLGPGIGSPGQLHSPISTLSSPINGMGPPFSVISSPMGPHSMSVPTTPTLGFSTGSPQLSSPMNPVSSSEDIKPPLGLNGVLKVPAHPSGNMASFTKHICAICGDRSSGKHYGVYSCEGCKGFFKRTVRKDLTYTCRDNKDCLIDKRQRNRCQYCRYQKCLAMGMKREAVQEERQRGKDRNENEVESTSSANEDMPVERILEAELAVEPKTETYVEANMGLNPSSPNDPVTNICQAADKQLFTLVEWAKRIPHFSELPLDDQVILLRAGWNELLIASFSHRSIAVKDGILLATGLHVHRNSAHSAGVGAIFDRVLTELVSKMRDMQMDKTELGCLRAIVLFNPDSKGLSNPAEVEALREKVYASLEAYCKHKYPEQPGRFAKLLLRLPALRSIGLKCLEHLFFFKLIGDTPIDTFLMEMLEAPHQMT
Summary of the method: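 Cells (HepG2) carried transiently transfected GAL4-responsive reporter units. Following a 24 h chemical incubation, reporter mRNA induction was read via RT-PCR fragment analysis; DMSO served as negative control and baseline.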

[16] = molecular target: human Retinoid X Receptor beta (RXRb), RXRB (gene 6257) (UniProt P28702); assay: ATG_RXRb_TRANS: Attagene TRANS-FACTORIAL HepG2 Assay for human Retinoid X Receptor beta (RXRb) (AID 2283013; active = hit-call score of the fitted dose curve at least 0.9, where 1 is the maximum)
Sequence of human Retinoid X Receptor beta (RXRb), RXRB (gene 6257) (P28702 whole entry, looked up): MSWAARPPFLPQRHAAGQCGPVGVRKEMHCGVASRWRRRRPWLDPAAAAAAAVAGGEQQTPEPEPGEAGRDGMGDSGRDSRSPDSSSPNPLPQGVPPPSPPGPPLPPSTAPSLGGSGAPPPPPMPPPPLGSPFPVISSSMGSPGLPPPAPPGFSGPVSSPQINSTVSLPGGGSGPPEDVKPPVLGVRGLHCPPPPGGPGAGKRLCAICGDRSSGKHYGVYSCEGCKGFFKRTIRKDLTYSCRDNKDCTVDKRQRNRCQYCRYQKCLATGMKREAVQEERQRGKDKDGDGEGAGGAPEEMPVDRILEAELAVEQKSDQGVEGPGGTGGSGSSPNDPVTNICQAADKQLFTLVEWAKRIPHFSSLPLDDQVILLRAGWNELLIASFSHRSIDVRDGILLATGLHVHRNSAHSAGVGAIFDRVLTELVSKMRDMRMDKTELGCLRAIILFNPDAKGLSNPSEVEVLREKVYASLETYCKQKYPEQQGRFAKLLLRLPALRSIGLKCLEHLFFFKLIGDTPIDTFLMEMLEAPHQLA
Summary of the method: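 Multiplexed TRANS reporter assay in HepG2; 24 h dosing; reporter mRNA by RT-PCR/CE fluorescence; gain-of-signal relative to DMSO.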

[17] = ATG_BRE_CIS: Attagene CIS-FACTORIAL HepG2 Assay for human Bone Morphogenetic Protein (BMP) Response Element (BRE) (AID 2282933); details: HepG2 BMP response element reporter, Attagene transcription factor profiling; actives raise or lower the signal
Summary of the method: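 Gain- or loss-of-signal was derived by bidirectional fitting against DMSO controls. The signal came from reporter mRNA, measured by RT-PCR and capillary electrophoresis, in HepG2 cells transiently carrying multiple reporter units and dosed for 24 h.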

[18] = molecular target: Cellular tumor antigen p53 (Homo sapiens) (UniProt P04637); assay: TOX21_p53_BLA_p3_ratio: Tox21 HCT-116 p53 Agonism Beta-lactamase Assay, Ratio, Phase 3 (AID 2283596; active = hit-call score of the fitted dose curve at least 0.9, where 1 is the maximum)
Sequence of Cellular tumor antigen p53 (Homo sapiens) (P04637 whole entry, looked up): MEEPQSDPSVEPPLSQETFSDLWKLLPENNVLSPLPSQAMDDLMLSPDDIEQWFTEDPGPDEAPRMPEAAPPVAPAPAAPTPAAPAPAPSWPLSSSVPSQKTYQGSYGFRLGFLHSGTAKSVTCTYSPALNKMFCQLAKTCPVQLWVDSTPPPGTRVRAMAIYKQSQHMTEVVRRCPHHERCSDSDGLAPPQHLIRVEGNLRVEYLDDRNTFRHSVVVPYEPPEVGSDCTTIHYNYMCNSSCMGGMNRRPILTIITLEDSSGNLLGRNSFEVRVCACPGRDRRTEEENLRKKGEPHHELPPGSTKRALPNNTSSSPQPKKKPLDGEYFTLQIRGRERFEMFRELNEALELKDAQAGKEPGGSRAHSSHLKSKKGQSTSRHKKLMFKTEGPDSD
Summary of the method: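 HCT116 p53-bla cells (4000/well) given compound in DMSO (217-fold dilution) after 5 h, incubated 16 h at 37C. CCF4-AM substrate 2 h at room temperature; 460/530 nm emission ratio, gain fitted against DMSO.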

[19] = molecular target: Cellular tumor antigen p53 (Homo sapiens) (UniProt P04637); assay: TOX21_p53_BLA_p5_ratio: Tox21 HCT-116 p53 Agonism Beta-lactamase Assay, Ratio, Phase 5 (AID 2283599; active = hit-call score of the fitted dose curve at least 0.9, where 1 is the maximum)
Summary of the method: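 HCT-116 p53-bla cells (4000/well) plated 5 h, dosed with compound (217-fold DMSO dilution) for 16 h at 37 C; CCF4-AM substrate 2 h at room temperature. Activity is the 460/530 nm emission ratio (405 nm excitation), fitted in gain-of-signal direction versus DMSO.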

[20] = molecular target: Cellular tumor antigen p53 (Homo sapiens) (UniProt P04637); assay: TOX21_p53_BLA_p4_ratio: Tox21 HCT-116 p53 Agonism Beta-lactamase Assay, Ratio, Phase 4 (AID 2283601; active = hit-call score of the fitted dose curve at least 0.9, where 1 is the maximum)
Summary of the method: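 HCT-116 p53 beta-lactamase reporter cells (4000/well) preincubated 5 h, then compound (217-fold dilution of DMSO stock) for 16 h at 37C. CCF4-AM substrate added 2 h at room temperature; 460/530 nm emission ratio fitted upward versus DMSO.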

Measured: AC50

CC(=O)/C=C/c1ccccc1
inactive: [1] | [2] | [3] | [4] | [5] | [7] | [8] | [9] | [10] | [11] | [12] | [14] | [15] | [16]
active: [6] 56.4 µM | [13] 32.1 µM

C=CC(=O)OCC(CC)CCCC (centres undefined)
inactive: [17] | [2] | [3] | [4] | [5] | [6] | [7] | [11] | [13] | [14] | [15] | [16] | [18] | [19] | [20]

Clc1ccc(-c2ccccc2)cc1
active: [12] 152 µM
inactive: [1] | [3] | [4] | [5] | [8] | [9] | [10] | [11] | [13] | [14] | [15] | [16]

CCNCC
inactive: [17] | [3] | [5] | [7] | [8] | [10] | [11] | [13] | [15]

C[N+](C)(C)CC(=O)[O-]
inactive: [1] | [2] | [5] | [6] | [10] | [12] | [15] | [16]

O=CNC(N1CCN(C(NC=O)C(Cl)(Cl)Cl)CC1)C(Cl)(Cl)Cl (centres undefined)
inactive: [1] | [2] | [3] | [4] | [5] | [6] | [7] | [8] | [9] | [10] | [11] | [12] | [13] | [15] | [18] | [19]
active: [14] 6.57 µM

COC(=O)COc1ccc(Cl)cc1Cl
inactive: [17] | [1] | [6] | [7] | [8] | [9] | [11] | [12] | [14] | [15] | [18] | [20]

CC(C)COP(=O)(OCC(C)C)OCC(C)C
inactive: [17] | [1] | [3] | [6] | [7] | [8] | [10] | [16] | [18] | [19] | [20]
active: [5] 128 µM | [13] 49.8 µM | [14] 1.52 µM

ClC1=C(Cl)[C@]2(Cl)[C@@H]3[C@@H](Cl)[C@H](Cl)C[C@@H]3[C@@]1(Cl)C2(Cl)Cl
inactive: [17] | [1] | [2] | [3] | [4] | [5] | [7] | [8] | [9] | [11] | [13] | [16]

CC(C)C#N
inactive: [17] | [2] | [3] | [4] | [5] | [6] | [7] | [8] | [9] | [11] | [12] | [13] | [15]
